# From PubChem BioAssay
# Rows were chosen to be rich in hits. Some 1.6% of all compounds tested hit in one or more screens of this group.
# Efflux pump mplx: antifungal efflux pump inhibition, Nile Red retention; S. cerevisiae Candida pump triplex; inhibition, % at 10 µM; hit rate 0.44% among 330,000; AID 485275;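 active means plate passing quality check with inhibition over a set limit, or well fluorescence over plate mean plus 4 SD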;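 further: Nile Red retained in pooled yeast measured as flow cytometry median fluorescence; 0% = buffer negative control and 100% = Enniatin B positive control; higher means more Nile Red kept so more efflux inhibition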
# NSD2 HMT inh: NSD2 (human) methyltransferase inhibition; O96028; NSD2 peptide methylation, AlphaScreen, 120 min; inhibition, % at 12.5 µM; hit rate 0.54% among 310,000; AID 743445; in the data active means inhibition above about 50%
# Target sequence (O96028 whole entry, looked up): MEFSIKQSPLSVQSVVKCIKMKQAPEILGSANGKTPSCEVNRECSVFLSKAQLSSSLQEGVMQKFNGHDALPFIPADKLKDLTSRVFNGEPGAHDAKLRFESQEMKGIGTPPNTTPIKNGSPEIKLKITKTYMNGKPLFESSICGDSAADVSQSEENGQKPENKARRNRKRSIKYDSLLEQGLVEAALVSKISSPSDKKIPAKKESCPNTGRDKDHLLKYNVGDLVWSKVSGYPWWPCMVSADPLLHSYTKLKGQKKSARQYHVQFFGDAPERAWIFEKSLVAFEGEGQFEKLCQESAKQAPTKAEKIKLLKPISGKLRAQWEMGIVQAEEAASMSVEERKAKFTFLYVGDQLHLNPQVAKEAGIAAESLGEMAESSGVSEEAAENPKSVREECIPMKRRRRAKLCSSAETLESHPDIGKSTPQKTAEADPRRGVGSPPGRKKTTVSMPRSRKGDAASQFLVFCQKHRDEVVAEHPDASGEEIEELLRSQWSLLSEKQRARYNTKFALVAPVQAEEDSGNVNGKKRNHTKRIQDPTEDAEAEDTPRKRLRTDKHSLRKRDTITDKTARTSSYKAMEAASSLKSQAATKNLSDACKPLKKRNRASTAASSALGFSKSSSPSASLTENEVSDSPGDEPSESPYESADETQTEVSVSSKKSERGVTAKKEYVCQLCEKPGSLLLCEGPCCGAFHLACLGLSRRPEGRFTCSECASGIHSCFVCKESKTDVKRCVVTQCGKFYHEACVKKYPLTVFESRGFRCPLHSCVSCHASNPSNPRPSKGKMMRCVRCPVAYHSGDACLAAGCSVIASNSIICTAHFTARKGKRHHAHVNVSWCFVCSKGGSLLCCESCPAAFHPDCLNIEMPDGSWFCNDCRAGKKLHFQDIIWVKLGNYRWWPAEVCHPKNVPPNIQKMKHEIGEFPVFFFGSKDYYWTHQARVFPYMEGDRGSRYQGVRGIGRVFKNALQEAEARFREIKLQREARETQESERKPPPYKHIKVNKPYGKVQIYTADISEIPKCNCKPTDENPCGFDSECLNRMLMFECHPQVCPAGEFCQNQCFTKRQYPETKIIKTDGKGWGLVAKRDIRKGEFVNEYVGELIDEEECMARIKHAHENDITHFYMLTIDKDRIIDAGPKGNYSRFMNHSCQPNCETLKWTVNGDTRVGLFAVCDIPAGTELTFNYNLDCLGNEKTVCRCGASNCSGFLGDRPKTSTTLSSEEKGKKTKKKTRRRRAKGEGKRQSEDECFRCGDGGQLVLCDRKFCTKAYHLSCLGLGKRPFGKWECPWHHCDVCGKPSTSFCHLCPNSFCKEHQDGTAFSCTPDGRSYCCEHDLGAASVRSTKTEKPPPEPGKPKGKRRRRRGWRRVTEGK
# V-ATPase pH: alters yeast V-ATPase proton transport | S. cerevisiae, pHLuorin cytosolic pH fluorescence | response, % at 10 µM | hit rate 0.37% among 350,000; in the data active means response mostly above about 7.3%, no sharp cut-off; inactive means mostly below about 5.4%; further: actives read high
# NPR1 activator: GC-A (human) enzyme activation; activation, % at 10 µM; AID 1671463; HEK293 GC-A cells, cGMP TR-FRET, EC30 ANP; 0% at EC30 ANP, 100% saturating ANP; hit rate 0.14% among 370,000; P16066; in the data active means activation above about 40%
# GC-B act: GC-B (human) receptor activation; hit rate 0.11% among 370,000; activation, % at 10 µM; P20594; HEK293-GC-B cells, CNP EC30, cGMP TR-FRET; 0% at EC30 CNP, 100% saturating CNP; AID 1920062;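 active means activation at 10 µM reaching about 35% in either raw or pattern-adjusted values, limit read from the data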
# Rce1 inhib: yeast Ras-converting enzyme inhibition; yeast membranes, quenched prenylated peptide cleavage fluorescence; calls only; hit rate 0.27% among 290,000; AID 2563;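 active means fall in fluorescence gain of 50% or more versus controls, with final raw signal at or below 3038400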;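 further: plate controls were neutral control wells for no effect and wells lacking membranes for full effect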
# The depositor's hits bear a star; i = inactive; . = no result shown; + = active, no number.
SMILES,Efflux pump mplx,NSD2 HMT inh,V-ATPase pH,NPR1 activator,GC-B act,Rce1 inhib
Cc1ccc(-c2cc(C(=O)NN=Cc3ccc(F)cc3)[nH]n2)cc1C,.,-7.3,.,2.4,-7.3,.
O[C@H](COc1cc(F)cc(F)c1)CN1CCC(C(O)(c2ccccc2)c2ccccc2)CC1,.,.,.,-19.0,-16.5,.
CC(C)c1cccc(C(C)C)c1OC(=O)[C@H]1OC(c2ccc(Br)cc2)=C[C@@H]1c1ccc(Br)cc1,0.8*,.,-62.8,-0.8,3.1,.
COc1ccc(-c2cc3nc(C)c(CCC(=O)N4CCN(c5ccccn5)CC4)c(C)n3n2)c(OC)c1,0.0,.,0.1,-4.3,0.6,+
CCOC(=O)C(NC(C)=O)(Nc1ccc(F)cc1)C(F)(F)F (stereo not given),0.0,-0.4,-7.5,-3.2,1.5,i
CC(C)CNC(=O)OCc1cn(Cc2cc(F)ccc2F)nn1,.,0.5,.,3.1,-1.2,.
CCCCOCCCNC(=O)C[C@@H]1C(=O)N2CCCC3=C2[C@@]1(C(=O)OC)CCCC3,.,.,.,3.5,-2.2,.
COc1ccc(CCNC(=O)CCc2nc3ccccc3[nH]2)cc1OC,0.0,-2.8,14.3*,-0.6,4.5,i
CCOc1ccc(C2=NNC(c3cccs3)=Nc3ccc(OC)cc32)cc1OCC,0.1,1.7,-0.6,6.9,19.9,i
Cc1ccc(-c2nc3cnccn3c2Nc2ccccc2)o1,0.1,.,0.3,19.1,32.0*,i
CCCSc1nnc(NC(=O)Nc2ccc(C)cc2)s1,0.0,-1.6,-0.8,9.5,3.7,i
Cc1ccc2sc(NC(=O)C3CC3)nc2c1C,0.0,-3.5,0.2,55.3*,0.0,i
O=C(Nc1nc2c(Cl)c(Cl)ccc2s1)C1CC1,0.1,.,0.2,57.1*,-4.4,i
Clc1ccc(OCCSc2ncccn2)c(Br)c1,0.0,-6.7,1.9,48.6*,-0.3,i
Cc1cccc2[nH]c3c(N4CCC5(CC4)OCCO5)ncnc3c12,0.1,2.0,-1.6,2.9,-3.5,+
COC(=O)C[C@@H]1CC[C@H]2[C@@H](COc3ccc(NC(=O)c4ccc(C(F)(F)F)cc4)cc3C(=O)N2C)O1,.,.,.,2.1,5.9,.
N#Cc1c(SCc2ccccc2)nc(N2CCOCC2)c2c1CCCC2,0.0,-1.0,0.2,35.0,37.5*,.
CCOC(=O)C1CCN(S(=O)(=O)c2ccc3c(c2)CCN3C(C)=O)CC1,0.3,-1.6,1.1,4.0,-0.5,i
CCSc1ncnc2c1oc1ccccc12,-0.3,1.4,-7.1,-3.6,-6.0,i
COc1ccc(OC)c2c(=O)cc(C(=O)O)[nH]c12,-0.1,0.1,4.8,2.4,-0.5,i
COc1ccc(OC)c(NC(=O)c2ccc(NC(C)=O)cc2)c1,0.0,0.2,0.7,-3.5,-2.5,i
O=C(/C=C/c1ccc(Cl)cc1)NCCCN1CCOCC1,0.1,.,-0.8,3.3,1.2,i
CCCn1c(N)c(C(=O)CSc2nc(C)nc3sc(C)c(C)c23)c(=O)[nH]c1=O,0.0,0.0,-8.6,40.7*,-0.9,i
CCN(C(=O)CSc1nnc(-c2cccnc2)n1Cc1ccco1)c1ccccc1,.,0.4,.,-4.0,-4.0,.
COc1ccc(-c2nc3ncccn3c2Nc2ccc3c(c2)OCCO3)cc1,.,-0.8,-1.3,45.9*,43.2*,i
SMILES,Efflux pump mplx,NSD2 HMT inh,V-ATPase pH,NPR1 activator,GC-B act,Rce1 inhib
O=C1C(=O)c2ccccc2C(O)=C1CCCCl,0.0,105.6*,-1.1,.,.,i
N/C(=N\OC(=O)c1ccc(Cl)cc1Cl)c1ccncc1,0.0,-2.0,7.9,43.0*,-6.5,i
Oc1ccc(-c2[nH]ncc2-c2ccc(Br)cc2)c(O)c1,0.0,-0.9,-0.8,66.6*,0.2,i
Nc1cc(=O)[nH]c(SCC(=O)Nc2cc(Cl)cc(Cl)c2)n1,0.0,0.8,4.1,5.0,-5.7,i
O=C1/C(=C/C=C/c2ccco2)SC(=S)N1NS(=O)(=O)c1ccccc1,1.5*,118.9*,-1.3,-10.7,1.9,.
Cn1c(CCNS(=O)(=O)c2ccccc2)nnc1SCc1cccnc1,0.0,0.6,4.3,0.7,-1.7,+
COc1cc(C)ccc1C(=O)N1CCC(Oc2cccnc2)CC1,.,.,.,3.3,7.7,.
O=C1CC(Sc2nnnn2-c2ccccc2)C(=O)N1c1cccc(Cl)c1 (stereo not given),-0.3,.,1.3,29.1,36.4*,i
Clc1ccc2[nH]c3c(N4CCC5(CC4)OCCO5)ncnc3c2c1,0.1,-1.5,.,.,.,i
CCC[C@H]1[C@@H](NS(=O)(=O)c2ccccc2[N+](=O)[O-])CC[C@@]23CCCN2C(=O)CCC[C@@H]13,.,.,.,-4.7,-11.0,.
COc1cccc(Oc2cn[nH]c2-c2ccc(O)cc2O)c1,-0.1,15.6,0.2,54.8*,15.0,i
Cn1cccc1CC(=O)NN=Cc1cccc(F)c1,.,8.3,.,-0.9,-10.0,.
O=[N+]([O-])c1c(Nc2ccc(O)cc2)cc(Cl)c2nonc12,-0.4,44.6,-1.8,61.8*,50.3*,i
CCSc1nnc(NC(=O)c2ccc3ccccc3n2)s1,0.4,0.5,0.5,0.1,-3.3,i
N=c1c2c(ncn1Cc1ccco1)Oc1ccc3ccccc3c1C2c1ccccc1 (stereo not given),0.2,0.3,-1.9,-14.6,-2.3,+
Cc1ccc(C(=O)N/C(=C/c2ccco2)C(=O)Nc2cccc(C(=O)O)c2)cc1,0.4,6.2,.,3.1,3.7,+
COC(=O)[C@H]1C[C@@]2(C)c3ccccc3N(S(=O)(=O)c3ccccc3)[C@H]2N1C(=O)CNC1CCCCC1,.,.,.,1.2,-2.6,.
CCc1nnc2c(NCCc3ccc(OC)c(OC)c3)nc3ccccc3n12,.,.,0.2,40.1*,53.5*,i
O=C1C(=O)N(C/C=C/c2ccccc2)c2ccccc21,0.5,-1.1,-3.2,-17.4,-7.6,+
CCOC(=O)[C@]12CCCCC/C=C\1N(CCc1ccc(Cl)cc1)C(=O)[C@H]2CC(=O)N1CCN(C(=O)c2ccco2)CC1,.,.,.,-3.5,10.9,.
O=C(CCN1CCC(c2ccccc2)C1)c1cccs1 (stereo not given),0.0,7.7,9.3,51.6*,0.1,i
C[C@@H]1[C@@H](O)C[C@@]2(C[C@H](O)c3cc(F)ccc3O2)O[C@H]1c1ccccc1Cl,.,.,.,-6.7,-6.4,.
Cc1cc(C)cc(NC(=O)OC2CC3CC2[C@H]2CCCCN2[C@H]3C)c1 (stereo not given in full),.,.,.,-0.9,-2.2,.
Cc1oc(-c2ccc(Cl)cc2)nc1CS(=O)CC(=O)NCc1ccco1 (stereo not given),-0.2,1.6,-3.0,18.4,2.1,+
